Measurements from PubChem BioAssay (NCI).
The panel holds about 83,000 compounds, 20% with a hit somewhere; the sample as a whole holds those more often.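 Method: cells in 96-well plates; compound added at one concentration; 48 h incubation; percent growth measured; values under 10 scored active.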 Calls of active or inactive are those of the source.

These compounds were tested on HL-60(TB) leukemia (assay: NCI-60 one-dose screen, 48 h (100 = growth as untreated, 0 = no growth, -100 = all killed)). Details: 10 µM unless noted.
With CN(C)CCOc1ccc(/C(=C(/CCCl)c2ccccc2)c2ccccc2)cc1 the growth was -33% (active). With CC1(C)N=c2cc3c(cc2N1c1ccc(Cl)cc1)=Nc1ccccc1N3c1ccc(Cl)cc1 the growth was -40.4% (active). In the case of COc1cc(C2=NN(c3ccc(S(N)(=O)=O)cc3)C(c3ccc(Cl)cc3)C2)cc(OC)c1OC (stereo unspecified), the growth is reported as -25.8% (active). COc1ccc(C2C(C#N)=C(N)Oc3c2sc2c(Br)cccc32)cc1 (stereo unspecified) was tested, and the growth was -9.13% (active). In the case of CCCCC(=O)OCC1OC(n2cnc3c(=S)nc[nH]c32)C(OC(=O)CCCC)C1OC(=O)CCCC (stereo unspecified), the growth is reported as 12.5% (inactive). For O=C(NCCO)C(F)(F)F, the growth was 103% (inactive). For CN(C)CCS(=O)(=O)CCN(C)C, the growth was 110% (inactive). With O=CN1N=C(c2ccc(Nc3ccnc4cc(Cl)ccc34)cc2)CC1c1ccccc1 (stereo unspecified) the growth was -25.8% (active). With CC1(C)CC([P+](c2ccccc2)(c2ccccc2)c2ccccc2)=NN1 the growth was -49.2% (active). For O=c1cc(C2NCCc3c2[nH]c2ccccc32)c2c(ccc3ccccc32)o1 (stereo unspecified), the growth was 48.5% (inactive). CC(c1ccccc1)N1C(=O)CSC1=S (stereo unspecified) was tested, and the growth was -40.6% (active). For COc1cccc(/C=N/NC(=O)c2cnn3c2NC(c2ccccc2)C3)c1Oc1ccccc1 (stereo unspecified), the growth was 74.6% (inactive). With O=C1CCC(C(=O)NN(c2ccccc2)c2ccccc2)N1 (stereo unspecified) the growth was -18.8% (active). In the case of COc1cc(C2CC(=O)Nc3c2cnn3C)cc(OC)c1OC (stereo unspecified), the growth is reported as 97.6% (inactive). For COc1ccc(-c2cc(-c3cccc(Cl)c3)c(C#N)c(=O)[nH]2)c(OC)c1, the growth was 95.6% (inactive). With COCCCN=C(N)c1ccc(NC(=O)c2ccc(C(=O)Nc3ccc(C(N)=NCCCOC)cc3)cc2)cc1 the growth was 71.3% (inactive).
